Shown is part of a subset that was picked to be rich in hits.
Pf Dd2 growth: blocks in vitro growth of P. falciparum Dd2; P. falciparum Dd2 growth, SYBR Green, 72 h; Potency, µM (top dose mostly 28.9 µM), for inactives: at the highest dose activity, negative = inhibition, most hits filed as inhibitors; hit rate 4.3% among 120,000; AID 1347417; active = well fitted inhibition curve with a large enough effect;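 note: plate controls were DMSO vehicle for no effect and reference drug for full effect; nearly all actives have a fitted effect of over 65% in size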
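Infected erythrocytes (Dd2, 0.3% parasitemia, 2.5% hematocrit final) are added to compound in RPMI-1640/Albumax II medium, grown 72 h at 37C in low oxygen, then lysed with saponin/Triton-X containing SYBR Green and read by fluorescence.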
Starred values were filed as active, the others as inactive; i = inactive; [ ] = remark or other dose. Potency is the fitted concentration of half-maximal effect.

SMILES	Pf Dd2 growth
CC(C)C(=O)N1Cc2ccccc2CC2(CCCCN2Cc2ccncc2)C1 (stereo not given)	8.91µM*
CS(=O)(=O)N(Cc1cccnc1)C1CN(C(=O)CCC2CCCC2)C1	-21.6%
COc1ccc(NC(=O)c2ccc3c(=O)n4nc(Nc5ccccc5C)sc4nc3c2)cc1	-10.1%
O=C(NC1CC1)C1(CCO)CC12CCOCC2 (stereo not given)	19.9%
Cc1cccc(NC(=O)N2CC=C(c3c[nH]c4ccccc34)CC2)c1C	3.16µM*
COCCNS(=O)(=O)c1cc(C(=O)O)cc(-c2ccc(OC)c(F)c2)c1	-11.3%
O=C1NCC(=O)N2CCN(C(=O)c3cnnn3-c3ccccc3)CC12 (stereo not given)	-3.9%
COc1ccc(C(=O)N2CCC3(CC2)C(=NC2CCCCC2)NC(=O)N3c2cc(F)cc(F)c2)cc1	-24.1%
O=C(Nc1cccc(F)c1)N1CCc2c(nc3cc(-c4ccccc4Cl)[nH]n3c2=O)C1	i
Cc1cc(Br)ccc1NC(=O)c1c(C)oc2ncnc(N3CCCCC3)c12	-0.6%
CN1Cc2nc(Nc3ccc(C(F)(F)F)cc3)ccc2OCC1=O	i
COc1ccc(CN2CCc3oc(C)c(C(=O)NCc4cccnc4)c3C2)cc1	11.2µM*
O=C(c1cccc(Cl)c1)N1CCC2(CC1)CC(O)CCO2 (stereo not given)	-5.0%
COc1ccc(-c2nnc3n2CCN(C(=O)C(C)(C)C)C3)cc1	1.8%[44.1 µM]
O=C(NCc1nnc2cc(-c3nc(C4CC4)no3)ccn12)c1ccc(F)c(F)c1	i
COc1ccc(CNC(=O)Cn2c(C)cc3nc4n(c(=O)c32)CCCCC4)cc1	i
COc1cc2cc(CNc3ccccc3)c(=O)n(CC(=O)Nc3cc(C)cc(C)c3)c2cc1OC	11.2µM*
Cc1nc2c(C(=O)NCCc3ccccc3)c[nH]n2c(=O)c1Cc1ccc(F)cc1Cl	17.6%
O=C(Cn1nc2n(c1=O)CCCC2)NCc1ccccc1	10.3%
CN1c2cc(C(=O)N3CCN(c4ccccc4Cl)CC3)ccc2C(=O)N2CCCCC21 (stereo not given)	6.31µM*
C[S+](=O)([O-])N1CC2(CCCCN2Cc2ccccn2)Cc2ccccc21 (stereo not given)	8.91µM*
CN(C)c1ccc(CN2CCC(c3nc4ccncc4[nH]3)C2)cc1 (stereo not given)	-17.7%[44.1 µM]
O=C([C@@H]1C[C@H](Oc2cccnc2)CN1C(=O)COc1ccc(F)cc1)N1CCCC1	12.9%
O=C(NCCc1ccncc1)C1c2ccccc2C(=O)N(C2CCCCC2)C12CCCCC2 (stereo not given)	10µM*
C=CCNC(=O)O[C@@H]1CC[C@]2(C)C(CC[C@@H](O)[C@H]2CC(=O)NCc2ccc3c(c2)OCO3)[C@]1(C)CO (stereo not given in full)	-13.1%
SMILES	Pf Dd2 growth
Cc1cccc(OCC(=O)NCCn2cccc2-c2nc(-c3ccc4c(c3)OCO4)no2)c1	i
COc1ccc2sc(N(Cc3cccnc3)C(=O)c3ccc4c(c3)OCCO4)nc2c1	7.08µM*
CN1CCCN(C(=O)NCCc2ccccc2)c2ccccc21	-10.8%
CCOc1ccc(N(C(=O)Cn2nnc3ccccc32)C(C(=O)NCc2ccccc2)c2ccc(OC)cc2)cc1 (stereo not given)	-21.7%
Cc1noc(-c2cn(C3CCN(C(=O)c4cccc(OC(F)(F)F)c4)C3)nn2)n1 (stereo not given)	-21.8%
CCc1nc2c(c(-c3ccc(OC)cc3)n1)CCN(C(=O)c1ccc(OC)cc1)CC2	28.0%
O=C(NCC(c1cccnc1)N1CCOCC1)C(=O)Nc1ccc(F)cc1 (stereo not given)	8.9%
COc1cc(-c2ccnc3nc(CC(C)C)nn23)cc(OC)c1OC	i
Cc1nn(-c2cccc(Br)c2)c(C)c1[C@@H]1C=C[C@@H](NC(=O)CC(C)(C)CC(=O)O)C1	8.91µM*
CS(=O)(=O)c1oc(-c2ccc(F)cc2)nc1S(=O)(=O)c1ccc(Cl)cc1	10.0%
O=C(NCc1cccs1)c1nc(-c2ccsc2)c2ccccn12	i
Cc1ccc(C2(C(=O)N3CCCC4(CC3)CN(C)C(=O)O4)CC2)cc1 (stereo not given)	-8.1%
COc1ccc(CN2CCc3nc(C(=O)NCc4cccc(F)c4)oc3CC2)cc1	-3.1%[44.1 µM]
Cc1nc2c(c(NCCc3nc(C)c(Cl)s3)n1)CCNCC2	-9.9%
O=C1CCC(C(=O)N(CC2CCN(Cc3ccccc3F)CC2)CC2CCCO2)=NN1 (stereo not given)	-2.0%
O=C1NC2(Cc3ccccc31)CN(Cc1ccc(C(F)(F)F)cc1)C2	-1.4%
CCCCCC(=O)N[C@H]1C[C@@H](Cc2cc(COC(=O)CCCCC)on2)C1(C)C	-5.7%[44.1 µM]
CCC(=O)Nc1sc2c(c1C(=O)Nc1ccc(OC)cc1)CCC(C(C)(C)C)C2 (stereo not given)	-2.0%
COc1cccc(N2CC(C(=O)NCCOc3ccccc3)NC2=O)c1 (stereo not given)	11.6%

Source: PubChem (National Center for Advancing Translational Sciences (NCATS))
